{"source": "PubChem BioAssay AID720542", "about": "(National Center for Advancing Translational Sciences (NCATS), 2013)", "note": "The campaign covered roughly 360,000 compounds. About 740 (0.21%) were called active. Inconclusive results (about 2%) are left out. Calls follow the shape of the dose curve; as a rule, active = well fitted inhibition curve with a large enough effect; inconclusive = small, poorly fitted or top-dose-only effect; inactive = no such curve, though single readings can be large or run the other way. Shown is part of a subset that was picked to be rich in actives. Where a call stands in place of a potency, no number is given. Potency is read from the fitted curve at half-maximal effect.", "data": [{"tested_on": "Plasmodium falciparum AMA1 (3D7) - RON2 peptide interaction", "assay": "qHTS for Inhibitors of AMA1-RON; Towards Development of Antimalarial Drug Lead: Primary Screen; also: nearly all actives have a fitted effect of over 45% in size", "conditions": "AlphaScreen AMA1-biotinylated RON2 peptide binding; series mostly up to 58.2 µM", "from_the_text": "Plasmodium, the causative agent of malaria, is one of the world's deadliest parasitic diseases. Currently there is no vaccine available and there is widespread resistance to common anti-malarial drugs. This warrants novel, alternative approaches for developing improved therapy. During infection, one such essential interaction is between two parasite proteins, the apical membrane antigen1 (AMA1) that is translocated onto the merozoite surface and the rhoptry neck protein 2 (RON2), which is transferred to the red blood cells (RBC) membrane during invasion (Besteiro et.al., 2009). Recently, the Miller lab has shown that the interaction between AMA1 and RON2 is essential for junction formation of the parasite with the host cell (Srinivasan et.al., 2011). The binding of the RON2 peptide to the hydrophobic pocket in AMA triggers the formation of the moving junction which provides a firm anchor for the parasite to pull itself into the RBC using its actin-myosin motor; an irreversible step that commits the parasite for invasion. Only one AMA1 and RON2 genes exists in Plasmodium and there are no alternate pathways. Moreover, the region corresponding to RON2 peptide is conserved in all P. falciparum isolates for which sequences are available. The key residues in the AMA1 hydrophobic pocket that binds RON2 are also conserved and indicate a functional constraint governing this essential step in invasion since a short RON2 peptide (RON2L) corresponding to the binding region on AMA1 is sufficient to compete with the native RON2 protein and inhibits invasion (Tonkin et.al, 2011). Therefore, developing small molecule inhibitors of this interaction offers a promising target opening a new arena for anti-malarial therapeutics drug design.\nIn collaboration with the Miller lab, a quantitative High Throughput Screen using the AlphScreen technology was developed using a recombinant his-tagged AMA1 and a biotinylated RON2 peptide. This fluorescent screen was assayed against the NIH Molecular Libraries Small Molecule Repository (MLSMR). Inhibition of this protein-protein interaction is the desired outcome of this assay. However, due the limitations of this AlphaScreen assay, a large number of artifacts were observed. An AlphaScreen counterscreen was run to identify the true inhibitors, triage compound activity, and weed out false positives.\nNIH Chemical Genomics Center [NCGC]\nNIH Molecular Libraries Probe Centers Network [MLPCN]\nAssay Submitter (PI): Louis Miller, National Institute of Allergy and Infectious Disease (NIAID)\nTwo microliters of his-tagged AMA1 3D7 allele protein (final concentration 25 nM) was dispensed into a 1,536-well assay plate. Small molecules and positive control peptides were pin-transferred (23 nL or 46 nL) via Kalypsys pin-tool equipped with a 1,536-pin array, resulting in final compound and peptide concentration ranges of 91.5 nM - 57.2 µM, and 15.6 nM - 2.00 µM, respectively. Unlabeled RON2 peptide or R1 peptide ([…]) that specifically binds the 3D7 AMA1 was used as a positive control that inhibited the binding of RON2L to AMA1. After 15 minutes incubation, 1 uL of biotinylated RON2 peptide (final concentration 25 nM) or buffer were dispensed and the assay plate was incubated for an additional 30 minutes at room temperature and protected from light. This was followed by an addition of 1 uL mixture of donor and acceptor beads (10 ug/mL final concentrations for each). The plates were incubated for 30 min at room temperature and read using the EnVision(R) plate reader (PerkinElmer). Maximum inhibition response was normalized to the positive control signal while no inhibition response was normalized to the DMSO treated wells.", "values": [{"smiles": "C=CCNc1nc(N)c(C(=C(C#N)C#N)c2ccccc2)s1", "Potency": "inactive"}, {"smiles": "CCOC(=O)CC(SP1(=S)OCC2(CCCCO2)C(C2CCCCO2)O1)C(=O)OCC", "note": "(configuration not stated)", "Potency": "inactive"}, {"smiles": "CC(C)NC(=S)NN=C1CCCCCCCCCCC1", "Potency": "inactive"}, {"smiles": "CN(/C(=N/S(=O)(=O)c1cccs1)c1ccccc1)c1ccc(O)cc1", "Potency": "inactive"}, {"smiles": "CC(C)CC(=O)N1CCN(Cc2cccc(Cl)c2)CC1", "Potency": "inactive"}, {"smiles": "N#Cc1ccc(/C=C2\\CCn3c2nc2cc(C(=O)O)ccc2c3=O)cc1", "Potency": "inactive"}, {"smiles": "CC1(C)C(c2ccccc2)=NC(c2cccnc2)=[N+]1[O-]", "Potency": "inactive"}, {"smiles": "Cc1cc(C)cc(NC(=O)N2CCC(NC(=O)c3ccc(F)cc3)CC2)c1", "Potency": "inactive"}, {"smiles": "COCCNC(=O)Nc1ccc2nc(-c3ccco3)c(-c3ccco3)nc2c1", "Potency": "7.08 µM (active)"}, {"smiles": "CCN(c1ccc(NC(=O)COC(=O)CCc2nc3ccccc3n2-c2ccccc2)cc1)C(C)C", "Potency": "10 µM (active)"}, {"smiles": "Cc1ccc(/C=C2\\CCn3c2nc2cc(C(=O)O)ccc2c3=O)c(C)c1", "Potency": "inactive"}, {"smiles": "CCc1ccc(C2C(C#N)=C(N)N(N3CCOCC3)C3=C2C(=O)CC(C)(C)C3)s1", "note": "(configuration not stated)", "Potency": "inactive"}, {"smiles": "O=C(Nc1ccc(CSc2ccccc2)cc1)c1ccc(CN2CCOCC2)cc1", "Potency": "inactive"}, {"smiles": "Cc1ccc(-n2ncc(C(=O)NC3CC3)c2C2CCN(C(=O)OC(C)(C)C)CC2)c(C)c1", "Potency": "inactive"}, {"smiles": "CC1(C)O[C@@H]2[C@H](O1)[C@@H](COS(=O)(=O)O)O[C@H]2n1ccc(=O)[nH]c1=O", "Potency": "inactive"}, {"smiles": "O=S(=O)(c1ccc(Br)cc1)c1nc(-c2ccccc2)oc1NCc1cccnc1", "Potency": "inactive"}, {"smiles": "O=C(O)CCCN1C(=O)c2ccccc2Sc2ncccc21", "Potency": "inactive"}, {"smiles": "CC(C)NC(=O)Nc1ccc2c(c1)C(=O)N([C@H](C)CO)C[C@H](C)[C@@H](CN(C)Cc1ccc(C(F)(F)F)cc1)OCCCC[C@@H](C)O2", "Potency": "inactive"}, {"smiles": "CC(C)(C)C1CCC(=O)N2CCC[C@]2(c2ccccc2)C1", "note": "(some centres not stated)", "Potency": "inactive"}, {"smiles": "Cc1ncoc1C(=O)NCCC(c1ccccc1)c1ccccc1", "Potency": "inactive"}, {"smiles": "CC(NC(=O)c1ccc(N2CCNCC2)c([N+](=O)[O-])c1)C12CC3CC(CC(C3)C1)C2", "note": "(configuration not stated)", "Potency": "inactive"}, {"smiles": "CCCCC(=O)NNC(=S)NC(=O)C(c1ccccc1)c1ccccc1", "Potency": "inactive"}]}]}
